# Bioassay records (PubChem)
# This is one part of a sample in which hits are shown more often than they occur.
# Shiga toxin inh: inhibitors of Shiga toxin in Vero cells. AID 2315. inhibition, % at 38.7 µM. Vero cells, Shiga toxin protein synthesis inhibition reporter. 290,000 compounds, 9.2% hits; in the data active = inhibition mostly above about 28%, no sharp cut-off; inactive = mostly below about 43%; also: 0% is about no effect
# TbPYK inhibitor: inhibitors of Trypanosoma brucei pyruvate kinase; Q57TT1; TbPYK enzyme, Kinase-Glo Plus ATP luminescence, 45 min; 410,000 compounds, 0.12% hits; Potency, µM (highest dose often 76.8 µM), for inactives: at the top dose activity, negative = inhibition, hits mostly inhibitors; also: potency is read from the fitted curve at half-maximal effect; % is scaled to controls: 0 for no effect and ±100 for the full control effect; nearly all actives have a fitted effect of over 50% in size
#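 Screened from lowest to highest concentration, compounds were pinned into TbPYK/substrate mixtures, and ADP (130 uM final) was added. Plates sat at room temperature for 45 min prior to Kinase-Glo Plus detection by luminescence.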
# LmPK inhibitor: blocks Leishmania mexicana pyruvate kinase activity; Q27686; purified LmPK, Kinase-Glo ATP luminescence, 1 h; 290,000 compounds, 0.37% hits; Potency, µM (highest dose often 57.5 µM), for inactives: at the highest dose activity change, negative = inhibition, usual class: inhibitors; also: potency is read from the fitted curve at half-maximal effect; % is scaled to controls: 0 for no effect and ±100 for the full control effect
#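 Kinase-Glo luminescence read after 1 h RT reaction of 0.1 nM LmPK with 0.5 mM PEP and 0.1 mM ADP. Activity scaled between uninhibited and enzyme-free controls.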
# Giardia FBPA inh: inhibitors of Giardia lamblia fructose-1,6-bisphosphate aldolase. A8B2U2. purified Giardia FBPA. Potency, µM (top dose mostly 59.6 µM), for the others: at the highest dose activity, negative = inhibition, actives largely listed as inhibitors. 290,000 compounds, 0.71% hits. AID 2451; also: potency is read from the fitted curve at half-maximal effect; % is scaled to controls: 0 for no effect and ±100 for the full control effect; nearly all actives have a fitted effect of over 55% in size
# Target sequence (A8B2U2 whole entry, looked up): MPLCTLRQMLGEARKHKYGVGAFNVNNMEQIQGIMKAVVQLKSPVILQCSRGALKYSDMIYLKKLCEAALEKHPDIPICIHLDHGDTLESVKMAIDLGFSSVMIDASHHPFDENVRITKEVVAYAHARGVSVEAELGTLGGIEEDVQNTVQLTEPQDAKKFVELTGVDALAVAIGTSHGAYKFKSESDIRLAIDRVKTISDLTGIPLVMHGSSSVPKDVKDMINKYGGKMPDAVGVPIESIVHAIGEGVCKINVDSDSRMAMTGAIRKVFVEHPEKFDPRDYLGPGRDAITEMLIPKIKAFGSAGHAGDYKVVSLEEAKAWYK
#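 40 nM FBPA preincubated 10 min at RT with compound (up to 57.5 uM final), then substrate plus GAPDH/TPI/NAD/arsenate coupling and diaphorase/resazurin added. Fluorescence read after 20 min at RT, 525/598 nm.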
# RE007 growth inh: less growth of the S. pombe RE007 Vpr strain; S. pombe RE007 Vpr strain, BacTiter-Glo ATP luminescence, 24 h; Potency, µM (titrated, usually from 92.2 µM), inactives show at the top dose activity change, negative = less growth, most hits filed as inhibitors; 360,000 compounds, 0.21% hits; AID 651644; active = well fitted falling curve with a large enough effect; inconclusive = small, poorly fitted or top-dose-only effect; inactive = no such curve, though single readings can be large or run the other way; also: potency is read from the fitted curve at half-maximal effect; % is scaled to controls: 0 for no effect and ±100 for the full control effect; nearly all actives have a fitted effect of over 50% in size
#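 Fission yeast RE007 carrying one integrated HIV-1 vpr copy, seeded at OD 0.01 in PMG+AL medium with 23 nL pinned compound. Grown 24 h at 30 degrees; viability read by BacTiter-Glo luminescence after 5 min.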
# Cycloheximide cs: counter-screen for Shiga toxin inhibitors: cycloheximide protein synthesis inhibition | cell reporter, cycloheximide protein synthesis inhibition counterscreen | max response, % | 300,000 compounds, 12% hits | AID 2314; in the data active = max response mostly above about 13%, no sharp cut-off; inactive = mostly below about 14%; also: read at 38.3 µM for the half of the compounds with a filed dose; 0% is about no effect
# Starred values were filed as active, the others as inactive; ? = inconclusive; / = no result shown. Unless noted, calls follow the shape of the dose curve; as a rule, active = well fitted curve in the direction sought with a large enough effect; inconclusive = small, poorly fitted or top-dose-only effect, or another doubt; inactive = no such curve, though single readings can be large; an effect the other way counts as inactive or inconclusive.
SMILES,Shiga toxin inh,TbPYK inhibitor,LmPK inhibitor,Giardia FBPA inh,RE007 growth inh,Cycloheximide cs
Cc1cccc(-n2c(C)nc3cc(C(=O)NCCC4=CCCCC4)ccc32)c1,/,-17%,/,/,/,/
Nc1nc(Nc2ccccc2)nc(C(F)(F)F)n1,47,-1%,-3%,9%,?,30*
Cc1nc2ccc(NC(=O)N(C(C)C)C(C)C)cc2s1,53*,-8%,-1%,-11%,-28%,35*
O=C1C(C=NCc2ccco2)=C(O)c2ccccc21,79*,0%,-25%,-7%,15%,25*
NCCSC1CC(=O)N(c2ccc(F)cc2)C1=O (configuration not stated),30,0%,-5%,?,-1%,8.3*
CC(=O)N1CCC(C(=O)NC2CC(C)(C)Cc3c2cnn3-c2ccc(F)cc2)CC1 (configuration not stated),-9,-9%,-1%,/,-1%,-1
O=C(Cc1ccccc1)N/N=C/c1cc(Br)c(Br)o1,38*,-2%,5%,1%,14%,43*
Cc1nc2ccccn2c(=O)c1NC(=O)c1ccccc1Cl,/,2%,/,/,/,/
CC(=O)Nc1ccc(C2C(=O)c3ccccc3C2=O)cc1,68*,-3%,-27%,-2%,8%,24*
O=C(Nc1nnc(CCN2CCCCC2)s1)c1ccccc1,40,-1%,4%,-1%,2%,33*
Cc1occc1C(=O)N/N=C/C(Br)=C/c1ccccc1,86*,0%,?,-10%,-18%,39*
Cc1ccc(NC(=O)Cn2c(-c3cncs3)nc3ccccc32)c(Br)c1,/,0%,/,/,/,/
COc1ccc(C2C(C(=O)Nc3ccccc3)=C(C)Nc3nc(-c4ccccc4Cl)nn32)cc1OC (configuration not stated),/,1%,/,/,/,/
C[n+]1cc[nH]c1SCC(=O)c1ccccc1,58,-14%,-15%,-20%,4%,37*
CCCCc1nc2cc(C(=O)NCc3cn(C)nc3C)ccc2o1,-13,2%,-9%,/,11%,-8
CC(=O)N1N=C(c2ccc(C)cc2)OC1c1ccc(Br)cc1 (configuration not stated),30,4%,4%,?,21%,17*
C=CCC(Nc1ccc(OC)cc1)(C(=O)OCC)c1ccccc1 (configuration not stated),/,/,/,4%,/,/
CC(=O)c1cccc(NC(=O)c2onc(C)c2Cl)c1,24,0%,6%,-1%,-5%,17*
COc1cc(NC(=O)C2=C(C)Nc3nnnn3C2c2ccc(SC)cc2)c(OC)cc1Cl (configuration not stated),/,2%,/,/,/,/
CCOc1cc(/C=N/Nc2ccc(C(=O)O)cc2)ccc1OC(=O)c1ccccc1C,42,6%,1%,-3%,12%,42*
COc1ccccc1-n1c(-c2ccccc2F)nc2ccccc2c1=O,/,-9%,/,/,4%,/
COc1ccc(C2c3[nH]c4ccccc4c3CCN2C(=O)Cc2nonc2C)c(F)c1 (configuration not stated),109*,2%,6%,-20%,2%,37*
Cc1cccc(NC(=O)CCC(=O)c2cccs2)n1,/,2%,/,/,-16%,/
O=C(O)CCc1ccc(-c2ccc(Br)cc2)n1-c1cccc(O)c1,87*,-3%,-2%,8%,-11%,32*
Cc1ccc(-c2noc(-c3cc4ccccc4oc3=O)n2)cc1,42,0%,0%,7%,-5%,25*
CCOC(=O)c1c(C)c(C(=O)Nc2ccc3c(c2)OCO3)c(C)n1C,41*,-20%,0%,-12%,-5%,14
CC(=O)Nc1ccc(-c2csc(NCCc3ccccc3)n2)cc1,90,-5%,10%,3%,15%,21*
CC(=O)c1ccc(N2CCCCC2)c(F)c1,-5,2%,9%,3%,-15%,16*
